The campaign covered roughly 190,000 compounds. About 220 (0.12%) were called active. About 2% were inconclusive and are not listed.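 The calls were made as follows: active = GTP binding at least 20 percentage points away from the 100% baseline, in either direction, so actives lie on both sides; inconclusive = Compound likely fluorescent itself, or too few beads counted; inactive = the rest.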 The list comes from a sample in which actives are over-represented; it also holds similar structures and randomly drawn compounds.
Each compound was assayed against Ras-related C3 botulinum toxin substrate 1 (Homo sapiens) (UniProt P63000) (assay: GTP binding modulators of activated mutant Rac1, primary screen, biochemical, bead-based flow cytometry, multiplex, fluorescent GTP (AID 764)). Details: GST-Rac1 activated beads, at 10 µM, actives lie on both sides, 100% means binding = to untreated wells.

**Q.** Which percent activity (GTP binding) does the source give for `COc1ccc(C2=NN(c3ccccc3)C(c3cccs3)C2)cc1` (stereo not given) here?
**A.** 94% (inactive)

**Q.** Which percent activity (GTP binding) does the source give for `Cn1c(CCC(=O)OCC(=O)NCc2ccccc2Cl)nc(=O)c2ccccc21` here?
**A.** 95% (inactive)

**Q.** `Cn1c(SCC(=O)NC2CCCCC2)nnc1-c1ccc(N)cc1` was tested. Which percent activity (GTP binding) did it give?
**A.** 96% (inactive)

**Q.** With `COCCN(CCOC)S(=O)(=O)c1ccc(C(=O)Nc2nc3c(s2)CCc2ccccc2-3)cc1` as the compound, how does the percent activity (GTP binding) read?
**A.** 100% (inactive)

**Q.** Which percent activity (GTP binding) does the source give for `COc1cccc(CNC(=O)CCC2CCCN(C(=O)c3ccoc3C)C2)c1` (stereo not given) here?
**A.** 95% (inactive)

**Q.** With `CC(C)N(Cc1nc(-c2ccc3c(c2)OCO3)no1)CC1CCC(=O)N1` (stereo not given) as the compound, how does the percent activity (GTP binding) read?
**A.** 98% (inactive)

**Q.** Which percent activity (GTP binding) does the source give for `Cc1ccc(C)c(NC(=O)CCC(=O)N/N=C2/CC(=O)CC(C)(C)C2)c1` here?
**A.** 96% (inactive)

**Q.** With `COc1ccc(NC(=O)/C(C#N)=C\c2cc(OC)c(OCc3ccc(C(=O)O)cc3)cc2Br)cc1` as the compound, how does the percent activity (GTP binding) read?
**A.** 89% (inactive)

**Q.** How did the percent activity (GTP binding) turn out when `CC(C)(C)NC(=O)NC(=O)COC(=O)C1(C)CC1(Cl)Cl` (stereo not given) was run?
**A.** 97% (inactive)

**Q.** With `O=C(CN1CCN(C/C=C/c2ccccc2)CC1)Nc1ccc(F)cc1F` as the compound, how does the percent activity (GTP binding) read?
**A.** 93% (inactive)

**Q.** With `COc1cccc(CNn2cn[nH]c2=S)c1OCc1ccccc1` as the compound, how does the percent activity (GTP binding) read?
**A.** 95% (inactive)

**Q.** How did the percent activity (GTP binding) turn out when `CCOC(=O)CNC(=O)/C(=C\c1ccc(F)cc1)NC(=O)c1ccccc1` was run?
**A.** 95% (inactive)

**Q.** With `CN(C)CCOc1cccc(Br)c1` as the compound, how does the percent activity (GTP binding) read?
**A.** 95% (inactive)

**Q.** For `CCC(=O)N1CCC(C(N)=O)(N2CCCCC2)CC1`, which percent activity (GTP binding) is on record?
**A.** 96% (inactive)

**Q.** `Cn1c(N)c(C(=O)COC(=O)c2cnc(Cl)c(Cl)c2)c(=O)n(C)c1=O` was tested. Which percent activity (GTP binding) did it give?
**A.** 93% (inactive)

**Q.** Which percent activity (GTP binding) does the source give for `CCN(CC)CCNC(=O)c1ccc(NC(=O)c2c(F)cccc2Cl)cc1` here?
**A.** 99% (inactive)

**Q.** With `CC(C)(C)CN1CCNC(=O)C1CC(=O)NC1Cc2ccccc2C1` (stereo not given) as the compound, how does the percent activity (GTP binding) read?
**A.** 91% (inactive)

**Q.** For `COc1cccc(Cn2cnc3c([N+](=O)[O-])c(C)c(C)cc32)c1`, which percent activity (GTP binding) is on record?
**A.** 96% (inactive)

**Q.** For `CCC(C)c1ccc(NC(=S)NCc2ccccn2)cc1` (stereo not given), which percent activity (GTP binding) is on record?
**A.** 94% (inactive)

**Q.** With `CC(NC(=O)COC(=O)c1ccc(Cl)cc1O)c1ccc(F)cc1` (stereo not given) as the compound, how does the percent activity (GTP binding) read?
**A.** 99% (inactive)

**Q.** How did the percent activity (GTP binding) turn out when `O=C(COC(=O)c1ccc(F)cc1)Nc1nc2ccc([N+](=O)[O-])cc2s1` was run?
**A.** 93% (inactive)

**Q.** For `COc1ccc(C2=NN(C(=O)CCC(=O)O)C(c3cccs3)C2)cc1OC` (stereo not given), which percent activity (GTP binding) is on record?
**A.** 96% (inactive)

**Q.** How did the percent activity (GTP binding) turn out when `COC(=O)C(NS(=O)(=O)c1ccc(F)cc1)c1ccccc1` (stereo not given) was run?
**A.** 96% (inactive)

**Q.** With `COc1ccc(N2C(=O)CC(Nc3ccc(F)cc3)C2=O)c([N+](=O)[O-])c1` (stereo not given) as the compound, how does the percent activity (GTP binding) read?
**A.** 93% (inactive)

**Q.** Which percent activity (GTP binding) does the source give for `Cc1ccc(C)c(-n2cc(CN3CCN(C(=O)c4ncn[nH]4)CC3)c(-c3ccccc3)n2)c1` here?
**A.** 95% (inactive)

**Q.** For `COc1cc(/C=C/C2=CC(C)(C)NC(=S)N2)cc(OC)c1OC`, which percent activity (GTP binding) is on record?
**A.** 94% (inactive)

**Q.** For `COc1ccc(C2C(C#N)=C(N)N(c3ncn[nH]3)C3=C2C(=O)CCC3)cc1` (stereo not given), which percent activity (GTP binding) is on record?
**A.** 96% (inactive)

**Q.** For `CC(C)N(C(=O)CSc1nc(COc2ccccc2)nc2ccccc12)C(C)C`, which percent activity (GTP binding) is on record?
**A.** 93% (inactive)

**Q.** Which percent activity (GTP binding) does the source give for `CCOc1ccc(CN2CCN(Cc3ccc(C)o3)CC2CCO)cc1` (stereo not given) here?
**A.** 96% (inactive)

**Q.** With `O=C1CC(=O)Nc2cc(S(=O)(=O)N3CCN(c4cccc(C(F)(F)F)c4)CC3)ccc2N1` as the compound, how does the percent activity (GTP binding) read?
**A.** 93% (inactive)

**Q.** `COc1c(F)c(F)c(C(=O)O)c(Nc2ccccc2C)c1F` was tested. Which percent activity (GTP binding) did it give?
**A.** 97% (inactive)

**Q.** `COc1ccc(OC)c(S(=O)(=O)Nc2cccc(-c3ccc4nncn4n3)c2)c1` was tested. Which percent activity (GTP binding) did it give?
**A.** 95% (inactive)

**Q.** How did the percent activity (GTP binding) turn out when `Cc1cccc(C)c1NC(=O)C1CCCN1C(=O)OC(C)(C)C` (stereo not given) was run?
**A.** 97% (inactive)

**Q.** For `CN(C)S(=O)(=O)c1ccc2oc(SCC(=O)Nc3ccccc3F)nc2c1`, which percent activity (GTP binding) is on record?
**A.** 95% (inactive)

**Q.** For `Cc1ncc([N+](=O)[O-])n1CCOC(=O)c1ccc(Br)cc1`, which percent activity (GTP binding) is on record?
**A.** 91% (inactive)

**Q.** `CS(=O)(=O)Nc1cccc(-c2cn3ccccc3n2)c1` was tested. Which percent activity (GTP binding) did it give?
**A.** 96% (inactive)

**Q.** With `CC(C(=O)NCC1CCCCC1)N(C)Cc1cccc(Cl)c1` (stereo not given) as the compound, how does the percent activity (GTP binding) read?
**A.** 95% (inactive)

**Q.** `Cc1cc(N2CCOCC2)nc2ccc(NC(=S)N3CCN(Cc4ccccc4)CC3)cc12` was tested. Which percent activity (GTP binding) did it give?
**A.** 96% (inactive)

**Q.** For `Cc1ccc(CSCC(N)C(=O)O)cc1` (stereo not given), which percent activity (GTP binding) is on record?
**A.** 97% (inactive)

**Q.** With `C/C=C/c1ccc(OCC(O)CN2CCCCCCC2)c(OC)c1` (stereo not given) as the compound, how does the percent activity (GTP binding) read?
**A.** 96% (inactive)

**Q.** Which percent activity (GTP binding) does the source give for `CC(CC(=O)C1C(C)C=CCC1(C)C)NNC(N)=O` (stereo not given) here?
**A.** 95% (inactive)

**Q.** For `Cc1ccc(NC(=O)C(=O)NCc2ccco2)c(C)c1`, which percent activity (GTP binding) is on record?
**A.** 98% (inactive)

**Q.** Which percent activity (GTP binding) does the source give for `CN(C)S(=O)(=O)Oc1ccccc1C(=O)Nc1ccccc1Cl` here?
**A.** 99% (inactive)

**Q.** Which percent activity (GTP binding) does the source give for `C/C(N)=C(/C#N)C(=O)COC(=O)C1CCN(C(=O)c2ccc(Cl)cc2)CC1` here?
**A.** 97% (inactive)

**Q.** With `CCOc1cc(/C=N/NC(=O)c2ccc(CSc3nncn3C)cc2)ccc1OCC(=O)N1CCOCC1` as the compound, how does the percent activity (GTP binding) read?
**A.** 93% (inactive)

From PubChem BioAssay AID764 (NMMLSC, 2007)
